Screening data: PubChem BioAssay, several laboratories
CYP2C19 act: cytochrome P450 2C19 (human) activation | activation factor at 5 µM | recombinant CYP2C19, luciferin-H EGE luminescence; active compounds read high; 0 = fully inhibited enzyme, 1 = untreated enzyme | P33261 | AID 1025 | 96,000 tested, under 10 active;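 active = activation factor of at least 2 at 5 µM in the primary screen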;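 note: 0 = wells with 2.5 mM tranylcypromine and 1 = vehicle-only wells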
EphB4 antag: EphB4-ephrin-B2 interaction antagonism | AID 720 | 97,000 compounds, 0.15% hits | EphB4 LBD / TNYL-RAW-Alexa532 peptide, fluorescence polarization | inhibition, % at 7 µM | P54760;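 active = inhibition above the screen-wide mean inhibition plus 3 SD, cut at about 15% in these data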;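 note: 0% = DMSO wells and 100% = excess unlabeled TNYL-RAW peptide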
CYP2C9 activ: CYP2C9 (human) activation; P11712; recombinant CYP2C9, luciferin-H conversion, luminescence; active compounds read high; factor 1 = untreated enzyme, 0 = blocked; activation factor at 5 µM; 96,000 compounds, 1.4% hits;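 active = activation factor of 2 or more for CYP2C9 at a 5 µM dose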;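 note: 0 = sulfaphenazole-blocked wells and 1 = vehicle-only wells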
Target sequence (P11712 whole entry, looked up): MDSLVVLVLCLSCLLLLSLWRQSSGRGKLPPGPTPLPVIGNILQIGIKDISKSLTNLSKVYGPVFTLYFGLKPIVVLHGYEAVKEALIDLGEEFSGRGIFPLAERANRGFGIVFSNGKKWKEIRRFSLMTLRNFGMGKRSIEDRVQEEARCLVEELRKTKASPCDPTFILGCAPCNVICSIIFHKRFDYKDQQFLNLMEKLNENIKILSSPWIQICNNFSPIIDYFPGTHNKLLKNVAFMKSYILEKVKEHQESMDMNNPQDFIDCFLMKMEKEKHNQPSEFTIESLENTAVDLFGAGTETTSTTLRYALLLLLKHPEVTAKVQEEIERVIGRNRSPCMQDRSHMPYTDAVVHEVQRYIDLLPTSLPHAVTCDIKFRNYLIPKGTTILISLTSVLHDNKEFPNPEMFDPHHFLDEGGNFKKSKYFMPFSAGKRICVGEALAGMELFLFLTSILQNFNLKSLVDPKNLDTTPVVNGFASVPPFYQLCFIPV
CYP2C19 inh: inhibitors of human CYP2C19; P33261; CYP2C19 Supersomes, luciferin-H EGE luminescence, 30 min; inhibition, % at 5 µM; 96,000 compounds, 21% hits;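 active = CYP2C19 inhibition above a set limit at 5 µM in the primary screen, cut at about 50% in these data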;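 note: plate controls were negative control wells for no effect and 2.5 mM tranylcypromine positive control for full effect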
CYP2C9 inhib: human CYP2C9 inhibition | CYP2C9 Supersomes, luciferin-H conversion, luminescence | P11712 | inhibition, % at 5 µM | 96,000 compounds, 20% hits | AID 777;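 active = blocking of liver enzyme CYP2C9 beyond about 50% at 5 µM, limit read from the data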
* hit, by the source's call; nt = no result shown. Compounds with a hit are over-represented: about 27% of the library has one in this group of screens.

SMILES	CYP2C19 act	EphB4 antag	CYP2C9 activ	CYP2C19 inh	CYP2C9 inhib
CCCn1c(SCC(=O)NC)nnc1C(C)C	1	-4	1.2	-2	-20
Nc1nonc1C(=O)NCCNCc1cc(Br)ccc1OCc1ccccc1F	0.4	0	0.6	57*	43
COC(=O)c1ccccc1NC(=O)c1ccc(COc2cc(C)cc(C)c2)o1	1.1	-4	1.3	-15	-25
CNC(=O)c1cc2cc(OC)ccc2n1CCN(C)C	0.4	3	1	63*	-4
Oc1ccc(N2CCN(C(=S)NCCc3ccccc3)CC2)cc1	0.5	-2	0.6	51*	38
COc1ccc(-c2csc(N(CCc3ccccc3)C(=O)COc3ccccc3)n2)cc1	0.8	7	0.1	20	92*
COCCCNC(=O)C(C#N)c1nc2ccccc2nc1N1CCN(Cc2ccccc2)CC1 (configuration not stated)	0.1	nt	0.1	92*	93*
c1ccc2c(c1)ncn2-c1ncnc2sc3c(c12)CCCC3	0.3	0	0.7	70*	32
Cc1ccc(-n2nnc3c(=O)n(Cc4cc(C)ccc4C)cnc32)cc1	nt	4	nt	nt	nt
Fc1ccc(CSc2nc3ccccc3[nH]2)c2ccccc12	0	5	0	99*	98*
CC(C)N(Cc1nc(-c2ccccc2)no1)C(=O)CN(C)S(=O)(=O)c1ccccc1	0.2	2	0.3	79*	69*
O=C(NC1CCCCC1)N1CCCC(c2nc(-c3ccc(S(=O)(=O)N4CCCC4)cc3)no2)C1 (configuration not stated)	1.1	-8	1	-8	3
O=C(NCc1ccco1)c1cc2c(s1)CSC2	0.7	-2	0.4	32	56*
COc1ccc(C2=NOC(C(=O)NCc3ccco3)C2)cc1 (configuration not stated)	0.8	11	1.2	18	-17
O=C(c1ccccc1NS(=O)(=O)c1ccc(Br)s1)N1CCCC1	0.3	4	0.9	69*	8
COc1ccc2nc(SCc3cccnc3)c(C#N)cc2c1	0.6	-4	0.5	39	49
CC(C)C(C(=O)Nc1sc2c(c1C#N)CCCCC2)N1C(=O)c2ccccc2C1=O (configuration not stated)	0.7	-3	0.4	35	64*
CCOC(=O)c1[nH]c(C)c(C(=O)Nc2ccccc2C)c1C	0.4	nt	1.1	56*	-11
COc1ccc(C)cc1S(=O)(=O)N1CCN(Cc2ccccc2)CC1	0	8	0.1	96*	90*
Cn1nc(-c2ccccc2)c(-c2nc(-c3cccc(Cl)c3)no2)c1Cl	0.8	-3	0.4	20	60*
CN1/C(=C\C(=O)c2ccco2)C(C)(C)c2ccccc21	0.8	-3	0.4	25	56*
O=C(NCCCN1CCOCC1)c1c(O)c2ccccc2[nH]c1=O	1.1	4	1.1	-10	-10
COc1cccc(/C=N/NC(=O)c2c(-c3ccccc3)noc2C)c1O	0.8	-2	0.8	23	16
c1ccc(-c2ccc(-c3cnc4n3CCCCC4)cc2)cc1	0.6	5	0.3	40	66*
COc1ccc(-n2c(NC(=O)c3ccc(Br)o3)c(C#N)c3nc4ccccc4nc32)cc1	1	-2	0.2	2	79*
SMILES	CYP2C19 act	EphB4 antag	CYP2C9 activ	CYP2C19 inh	CYP2C9 inhib
Cc1cc(Cl)ccc1OCc1nc(-c2ccc(O)cc2)n[nH]1	0	1	0.1	97*	94*
Nc1ccc[n+](Cc2ccccn2)c1	0.9	4	1	6	2
Cc1nc(NC(=O)COC(=O)C(NC(=O)c2ccco2)C(C)C)c(Cl)cc1Cl (configuration not stated)	0.1	4	0.8	95*	24
COc1ccc(C(=O)Nc2nc3ccc(S(C)(=O)=O)cc3s2)cc1	nt	3	nt	nt	nt
CCOc1ccc(NC(=O)NCCCn2c(C)nc3cc(C)c(C)cc32)cc1	0.6	-11	0.2	35	81*
Cc1cc(C)c2c(n1)nn1c(NCCCN(C)C)cc(C)nc21	1	2	1	-2	1
